Where “and” joins values, the source holds several entries; their conditions need not be identical. Equal entries are not always repeated. Results filed as inconclusive are left out. A call without a number means that no potency is given here. Some structures have more than one record in an assay (separate samples or runs), and their calls can disagree. Calls of active or inactive are those of the source. Unless noted, calls come from the whole dose curve.
Experiment: qHTS assay to identify small molecule agonists of H2AX (AID 1224845; active = well fitted activation curve with a large enough effect in the signal ratio in the repeat runs, not every such curve was filed as active; the % refers to the signal ratio; note: potency is the fitted concentration of half-maximal effect)
Conditions: CHO-K1 phospho-H2AX Ser139 HTRF, 3 h; series mostly up to 154 µM
Summary of the method: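 Wild-type CHO-K1 cells, plated overnight, exposed 3hr at 37C to 15 concentrations (0.76% DMSO final). Lysed, then HTRF anti-pH2AX (S139) cryptate and anti-H2AX-d2 antibodies, 24 hr room temperature; 665/620 nm emission read.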

| SMILES | Potency |
| --- | --- |
| O=C(O)CC(O)(CC(=O)O)C(=O)O | inactive |
| Oc1cccc2cccnc12 | 1.43 µM (active) and 3.02 µM (active) and inactive |
| CCC[N+]1(C)CCCC1 | inactive |

Experiment: qHTS assay to identify small molecule agonists of the hypoxia (HIF-1) signaling pathway (AID 1224846; active = well fitted activation curve with a large enough effect in the signal ratio in the repeat runs, not every such curve was filed as active; the % refers to the signal ratio)
Conditions: HRE-bla ME-180 cells, beta-lactamase ratio, 17 h; series mostly up to 76.8 µM
Summary of the method: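 ME-180 HRE-bla reporter cells; compounds in DMSO, 17 h at 37C; read-out beta-lactamase via CCF4-AM FRET.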

| SMILES | outcome |
| --- | --- |
| CCCCCC[n+]1ccccc1 | inactive |
| Nc1ccc(Cl)cc1 | inactive |
| CCCCCCCCCCCCn1cc[n+](C)c1 | inactive |
| CCCCCCCCCCCCCCCCn1cc[n+](C)c1 | inactive |
| Cc1cc(-c2ccc(N)c(C)c2)ccc1N | inactive |
| CCCCCCn1cc[n+](C)c1 | inactive |
| CCCCCCCCCCn1cc[n+](C)c1 | inactive |
| CCCCCCCCn1cc[n+](C)c1 | inactive |
| Cc1cc(Cl)ccc1OCC(=O)O | inactive |
| CCCn1cc[n+](C)c1 | inactive |
| CC(Cl)(Cl)C(=O)O | inactive |
| CCCC[n+]1cccc(C)c1 | inactive |
| CCCC[n+]1ccc(C)cc1 | inactive |
| CC[n+]1ccccc1 | inactive |
| Nc1ccc(-c2ccc(N)c(Cl)c2)cc1Cl | inactive |
| Nc1ccccc1 | inactive |
| Nc1ccc(-c2ccc(N)cc2)cc1 | inactive |
| O=C(O)c1ccccc1O | inactive |
| CCCC[n+]1ccccc1C | inactive |
| O=C(O)COc1ccc(Cl)cc1Cl | inactive |
| CCCC[N+]1(C)CCCC1 | inactive |
| CC(=O)O | inactive |
| COP(=O)(OC)OC=C(Cl)Cl | inactive |
| CCC[N+]1(C)CCCC1 | inactive |

Experiment: qHTS assay to identify small molecule agonists of H2AX - cell viability counter screen (AID 1224847); note: nearly all actives have a fitted effect of over 30% in size; note: potency is the fitted concentration of half-maximal effect
Conditions: CHO-K1 viability, CellTiter-Glo luminescence, 3 h; series mostly up to 154 µM
Summary of the method: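 After overnight plating of 1000 CHO-K1 cells per well, a 15-concentration compound series was applied for 3 hr at 37C. Luminescence from CellTiter-Glo, read following 30 min at room temperature, reflected cell viability.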

| SMILES | Potency |
| --- | --- |
| CCCCCC[n+]1ccccc1 | inactive |
| Nc1ccc(Cl)cc1 | inactive |
| CN(C)[C@@H]1C(=O)C(C(N)=O)=C(O)[C@@]2(O)C(=O)C3=C(O)c4c(O)cccc4[C@@](C)(O)[C@H]3[C@H](O)[C@@H]12 | inactive |
| CC(=O)[O][Hg][c]1ccccc1 | 3.16 µM (active) and 5.66 µM (active) and 24.7 µM (active) |
| Cc1cc(-c2ccc(N)c(C)c2)ccc1N | inactive |
| N#CS | inactive |
| CCCCCCn1cc[n+](C)c1 | inactive |
| CCCCCCCCn1cc[n+](C)c1 | 56.3 µM (active) and 80 µM (active) and 90.5 µM (active) |
| C=CCOC(Cn1ccnc1)c1ccc(Cl)cc1Cl (configuration not stated) | 113 µM (active) and inactive |
| Cc1cc(Cl)ccc1OCC(=O)O | inactive |
| CCCn1cc[n+](C)c1 | inactive |
| CC(Cl)(Cl)C(=O)O | inactive |
| CCCC[n+]1cccc(C)c1 | inactive |
| CCCC[n+]1ccc(C)cc1 | inactive and 89.3 µM (active) |
| O=P1(N(CCCl)CCCl)NCCCO1 (configuration not stated) | inactive |
| CC[n+]1ccccc1 | inactive and 1.26 µM (active) |
| Nc1ccc(-c2ccc(N)c(Cl)c2)cc1Cl | 101 µM (active) |
| Nc1ccccc1 | inactive |
| Nc1ccc(-c2ccc(N)cc2)cc1 | inactive |
| O=C(O)c1ccccc1O | inactive |
| CCCC[n+]1ccccc1C | inactive |
| O=C(O)COc1ccc(Cl)cc1Cl | inactive |
| CCCC[N+]1(C)CCCC1 | inactive |
| CC(=O)O | inactive |
| COP(=O)(OC)OC=C(Cl)Cl | inactive |
| COP(=O)(OC)C(O)C(Cl)(Cl)Cl (configuration not stated) | inactive |
| C[C@]12CCC(=O)C=C1CC[C@@H]1[C@@H]2CC[C@]2(C)C(=O)CC[C@@H]12 | inactive |
| O=C(O)CC(O)(CC(=O)O)C(=O)O | inactive |
| Oc1cccc2cccnc12 | inactive |
| CCC[N+]1(C)CCCC1 | inactive |

Source: PubChem BioAssay (Tox21)
